Screening results (PubChem)
KAT2A inh: qHTS Assay for Inhibitors of GCN5L2; hit rate 0.21% among 390,000; Potency, µM (series often up to 58.9 µM), inactives show at the highest dose activity change, negative = inhibition, usual class: inhibitors; GCN5L2 HAT assay, ThioGlo1 CoA-SH fluorescence; Histone acetyltransferase KAT2A (Homo sapiens), Q92830; further: on the % scale 0 is the no-effect control and ±100 the full control effect
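GCN5L2 (20 nM) in 50mM HEPES pH 7.5, 0.1mM EDTA, 0.01% Tween-20 preincubated 15 min with compounds at room temperature. Reaction started with H3(1-25) 75uM, acetyl-CoA 70uM, ThioGlo1 50uM; CoA-thiol fluorescence (Ex340/Em540) read at 0 and 20 min.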
GLS inhibitor: qHTS for Inhibitors of Glutaminase (GLS); Glutaminase kidney isoform, mitochondrial (Homo sapiens), O94925; GLS enzymatic activity, qHTS titration; Potency, µM (doses to about 45.5 µM), without a hit: top-dose activity change, negative = inhibition, usual class: inhibitors; hit rate 0.21% among 410,000; AID 624170, 2012; further: on the % scale 0 is the no-effect control and ±100 the full control effect
Target sequence (O94925 whole entry, looked up, canonical isoform): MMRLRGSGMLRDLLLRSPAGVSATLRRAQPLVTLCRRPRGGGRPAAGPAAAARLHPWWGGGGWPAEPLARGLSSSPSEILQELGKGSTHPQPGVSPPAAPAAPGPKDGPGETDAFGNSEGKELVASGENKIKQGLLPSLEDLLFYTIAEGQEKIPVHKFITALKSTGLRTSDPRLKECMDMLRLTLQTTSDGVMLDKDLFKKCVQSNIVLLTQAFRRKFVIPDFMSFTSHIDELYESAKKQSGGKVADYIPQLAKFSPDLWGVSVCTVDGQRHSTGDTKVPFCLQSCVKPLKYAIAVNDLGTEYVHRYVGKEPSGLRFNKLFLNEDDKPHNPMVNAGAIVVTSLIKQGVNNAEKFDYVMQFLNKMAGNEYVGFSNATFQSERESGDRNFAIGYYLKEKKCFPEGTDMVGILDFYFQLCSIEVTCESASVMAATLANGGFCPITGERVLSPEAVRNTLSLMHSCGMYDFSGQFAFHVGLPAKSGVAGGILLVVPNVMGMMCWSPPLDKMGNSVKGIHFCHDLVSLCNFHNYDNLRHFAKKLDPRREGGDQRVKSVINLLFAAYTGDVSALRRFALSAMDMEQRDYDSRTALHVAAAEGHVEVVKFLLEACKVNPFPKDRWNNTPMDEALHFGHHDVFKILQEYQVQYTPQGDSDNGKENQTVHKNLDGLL
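Assay buffer: 45 mM KH2PO4 pH 8.2, 0.02% Tween-20. hKGA acts on L-glutamine (1 mM solution added); product glutamate is reported by an oxidase/peroxidase Amplex Red coupling, with fluorescence taken at baseline and 30 min.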
PKM2 act: qHTS Assay for Activators of Human Muscle isoform 2 Pyruvate Kinase; Pyruvate kinase PKM (Homo sapiens), P14618; purified PKM2, Kinase-Glo ATP luminescence, activation; response scale: 0% is enzyme alone, no compound; Potency, µM (doses to about 57.5 µM), inactives show top-dose activation, usual class: activators; hit rate 0.34% among 260,000; further: on the % scale 0 is the no-effect control and ±100 the full control effect; nearly all actives have a fitted effect of over 55% in size
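Kinase-Glo luminescence reports ATP generated from ADP (0.1 mM) and PEP (0.5 mM) by purified hPK-M2 after 1 h at room temperature, pH 7.2 imidazole buffer; intermediate enzyme activity allows detecting inhibitors and activators.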
Mito fusion act: qHTS Assay for Small Molecule Inhibitors of Mitochondrial Division or Activators of Mitochondrial Fusion; AID 485298, 2010; S. cerevisiae fusion-defective mutant growth rescue, CellTiterGlo 48 h; Potency, µM (top dose mostly 46.1 µM), for the others: at the top dose growth rescue (activation), hits mostly activators; hit rate 0.23% among 320,000; further: % of control where 0% means no effect; nearly all actives have a fitted effect of over 45% in size
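S. cerevisiae fusion-defective temperature-sensitive mutants (e.g. fzo1-1, mgm1-5) grown 48 h at 37C in YPEG (ethanol/glycerol non-fermentable) medium with 23 nl compound per well; growth rescue read as CellTiterGlo luminescence.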
VDR inh: Inhibitors of the vitamin D receptor (VDR): qHTS. Vitamin D3 receptor (Homo sapiens), P11473. AID 504847, 2011. hit rate 0.93% among 400,000. Potency, µM, inactives show max response, negative = inhibition, usual class: inhibitors. VDR-SRC2-3 peptide fluorescence polarization, 2 h; further: on the % scale 0 is the no-effect control and ±100 the full control effect
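Inhibition of the VDR/SRC2-3 peptide interaction is quantified by fluorescence polarization. Compounds (23 nl, pintool) incubate with the reagents for 2 hours at ambient room temperature.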
PLK1 PBD inh: qHTS for Inhibitors of PLK1-PDB (polo-like kinase 1 - polo-box domain): Primary Screen; Plk1 PBD binding of FITC phosphopeptide, fluorescence polarization; Potency, µM, for the others: max response, negative = inhibition, usual class: inhibitors; hit rate 2.8% among 360,000; further: series mostly up to about 57 µM; on the % scale 0 is the no-effect control and ±100 the full control effect; nearly all actives have a fitted effect of over 65% in size
Active calls of the source: *; ? = inconclusive; . = not tested or not shown; ! = not confirmed by another sample; [ ] = another dose, or the depositor's remark. In the library only some 3.4% were active in any assay of this set; here they are far more common. The call rests on the fitted dose curve; in most records, active means well fitted curve in the direction sought with a large enough effect; inconclusive means small, poorly fitted or top-dose-only effect, or another doubt; inactive means no such curve, though single readings can be large; an effect the other way counts as inactive or inconclusive. Potency means the concentration at half of the fitted maximal effect.

SMILES	KAT2A inh	GLS inhibitor	PKM2 act	Mito fusion act	VDR inh	PLK1 PBD inh
Cc1ccccc1NC(=O)CN1C(=O)COc2ccc(Cl)cc21	-5%	5%	8%	4%	-19%	24µM*
CCOc1ccc(/C=C/C(=O)Nc2ccc(N3CCOCC3)cc2)cc1	3%	?	-2%	-3%	?	3.4µM*
O=C(NNc1ccc(-c2csnn2)cc1)c1cc(Cl)cc(Cl)c1	-5%	?	-2%	-2%	?	-19%
CCN(C(=O)c1ccc2c(=O)n3c(nc2c1)CCCCC3)c1cc(C)ccc1C	-5%	4%	.	.	6%	.
C[C@]12CC[C@@H]3c4ccc(O)cc4CC[C@H]3[C@@H]1CC[C@@H]2O	1%	2%	-8%	23µM*!	4%	1%
CCC1Sc2ccc(S(=O)(=O)CCC(=O)Nc3ccccc3Br)cc2NC1=O (stereo not drawn)	-11%	-8%	.	13%	-10%	-11%
COCCn1nnnc1C(c1ccc(C)cc1)N1CCN(Cc2ccc3c(c2)OCO3)CC1 (stereo not drawn)	-2%	9%	1%	5%	-11%	24µM*
CCS(=O)(=O)N1CCN(S(=O)(=O)c2ccccc2[N+](=O)[O-])CC1	2%	-4%	?	-4%	12%	5%
CC(C)C(=O)N(c1ccc2oc(=O)sc2c1)S(=O)(=O)c1ccccc1	-3%	-2%	6%	18%	79µM*	-11%
O=C(NCc1ccccc1)C(=O)NCC(c1ccco1)S(=O)(=O)c1ccccc1 (stereo not drawn)	-2%	-4%	.	.	5%	.
COc1ccccc1CNc1ncnc2ccc(-c3ccc(N(C)C)cc3)cc12	-12%	.	.	.	?	.
Cc1ccc(CNC(=O)C2CCN(S(=O)(=O)c3c(C)noc3/C=C/c3ccccc3F)CC2)o1	-8%	2%	.	.	6%	.
C#CC(C)(CC)NC(=O)Cn1nnc(-c2ccc(OCc3ccccc3F)cc2)n1 (stereo not drawn)	-3%	2%	.	.	-8%	.
CC(=O)/C=C1\C(=O)N(C)c2ccccc21	?	.	.	-35%	25µM*	.
COc1ccc2oc(=O)c(-c3csc(Nc4cccc(O)c4)n3)cc2c1	-11%	4%	1%	16µM*	1%	-5%
CCCCCCCC/C=C\CCCCCCCC(=O)NCCc1ccc(O)c(O)c1	?	29%	.	?	?	24µM*
O=C(NN=C1CCCCCCC1)c1ccc(F)cc1	-6%	3%	-15%	0%	-20%	19µM*
COc1ccc(OC)c(NC(=O)CCN2CC(C)CC(C)C2)c1 (stereo not drawn)	-6%	1%	1%	-1%	-21%	24µM*
Cc1c(Cc2ccc3c(c2)OCO3)sc(NC(=O)C2CC2)c1C(N)=O	-8%	5%	-2%	?	50µM*	3.8µM*
COc1ccccc1NC(=O)CCc1nnc2ccc(NCc3ccco3)nn12	0%	-8%	.	-1%	8%	-1%
COc1ccc(NC(=O)CCN2CCN(c3ccccc3F)CC2)c(OC)c1	-1%	-18%	-2%	4%	3%	-4%
CCCN(CCC)CCNC(=O)c1cc2c(=O)n(C)c3ccccc3c2n1C	-6%	12%	1%	-1%	-28%	19µM*
COc1cc(CN2C[C@@H](CO)O[C@@H](n3cnc4c(NC5CCC5)ncnc43)C2)cc(OC)c1OC	.	8%	.	.	.	-4%
COCCCN(C(=S)Nc1cc(Cl)cc(Cl)c1)C(C)c1ccncc1 (stereo not drawn)	19%	10%	-4%	?	?	21µM*
N#CC1=C(S)N(c2ccccc2)C(c2cccs2)NC1=O (stereo not drawn)	-18%	-11%	-16%	-5%	?	?
SMILES	KAT2A inh	GLS inhibitor	PKM2 act	Mito fusion act	VDR inh	PLK1 PBD inh
O=C(Nc1nc(-c2ccccn2)cs1)c1ccc(S(=O)(=O)N2CCCCC2)cc1	-23%	.	-6%	-18%	.	.
CCOc1ccccc1-n1c(N)c(C(N)=O)sc1=S	-10%	7%	-13%	15%	-15%	?
CC(=O)NC1C(OCc2ccccc2)OC2COC(c3ccccc3)OC2C1OCC(=O)O (stereo not drawn)	0%	17%	-18%	16%	5%	21µM*
O=C(CSc1nc2cc(Cl)ccc2o1)Nc1ccc(N2CCOCC2)cc1	2%	-2%	1%	0%	-1%	-7%
CCCCNc1c(-c2cccnc2)nc2nc(C)cc(C)n12	.	42%	.	.	.	2%
CC(=O)OCCn1c2nc(=O)[nH]c(=O)c-2nc2cc(C)c(C)cc21	?	-11%	3%	3%	-18%	0.84µM*
Cc1[nH][nH]c(=O)c1C(c1ccc(-c2ccc(Cl)c(C(=O)O)c2)o1)c1c(C)[nH][nH]c1=O	-22%	2%	3%	-3%	40µM*	?
O=[N+]([O-])c1ccc(CN2CCN(c3nc4ccccc4s3)CC2)cc1	-8%	11%	.	2%	?	-9%
CCOc1cc(/C=C2\C(=O)N(c3ccc(C(N)=O)cc3)N=C2C)ccc1OC(=O)c1cccs1	0%	?	-3%	-4%	50µM*	?
CC#CCN1c2ccccc2[C@]23C[C@@H](C(=O)OC)N=C2NC(C(=O)OC)=C(C(=O)OC)[C@H]13	2%	4%	-1%[11.5 µM]	2%	-3%	2%
OC(c1ccc(Cl)cc1)c1nccc2ccccc12 (stereo not drawn)	-1%	-1%	-4%	-11%	-25%	-8%
Cc1cc(C)n(-c2nc3c(c(=O)[nH]c(=O)n3C)n2Cc2ccccc2)n1	-10%	-9%	1%	2%	26%	-5%
CCCNC(=O)c1ccc2nc(-c3ccccc3)c(-c3ccccc3)nc2c1	-11%	-7%	-3%	17%	-12%	?
CC(C)=C(C#N)c1nc2ccccc2s1	-28%	5%	-5%	-2%	8%	-7%
C[n+]1c(-c2ccccc2)cc2c(=Cc3ccccc3)c3ccccc3n21	.	-25%	.	.	?	3.8µM*
COc1ccccc1NC(=O)CSc1sc2c(O)cc(=O)[nH]c2c1C#N	-16%	-2%	10%	-4%	7%	?
Clc1ccccc1-c1nnn(Cc2ccc(-c3nn[nH]n3)cc2)n1	-22%	55%	0%	-7%	-22%	27µM*
Cc1cccc(NC(=O)CN2C(=O)C3CC=CCC3C2=O)c1C (stereo not drawn)	.	11%	.	.	.	-8%
Cc1occc1-c1nnc(SCC(=O)NCC2CCCO2)n1C (stereo not drawn)	-3%	13%	2%	-2%	-19%	30µM*
COc1ccc(CN2CCNC(=O)C2CC(=O)N(C)Cc2nccs2)c(OC)c1 (stereo not drawn)	-2%	4%	0%	-6%	-16%	27µM*
O=[N+]([O-])c1cccc(S(=O)(=O)c2ccc(NCCO)c([N+](=O)[O-])c2)c1	-11%	?	16µM*	1%	?	13µM*
O=S(=O)(c1ccccc1)N1N=C(c2ccc(O)cc2)CC1c1ccco1 (stereo not drawn)	-10%	8%	0%	3%	-7%	-1%
CC(=O)N1c2ccc(S(=O)(=O)N3CCC(C(=O)NCc4ccc(Cl)cc4)CC3)cc2CC1C (stereo not drawn)	-1%	1%	.	5%	25µM*	7.5µM*
Cc1noc(C)c1-c1nccc(NCCN2CCOCC2)n1	-2%	.	.	.	-6%	.
